Measurements from PubChem BioAssay (Tox21).
Records with an inconclusive call do not appear. Active and inactive are the calls of the source. Unless noted, the call rests on the fitted dose curve; in most records, active means well fitted curve in the direction sought with a large enough effect in the repeat runs; inconclusive means weak or mixed curves; inactive means no such curve, though single readings can be large; an effect the other way counts as inactive or inconclusive.

Columns and labels:
[1] = qHTS assay to identify small molecule antagonists of the estrogen receptor alpha (ER-alpha) signaling pathway using the BG1 cell line in the presence of 0.1 nM 17-beta-estradiol - cell viability counter screen (AID 1259241); further: nearly all actives have a fitted effect of over 40% in size; further: potency means the concentration at half of the fitted maximal effect
Procedure, shortened: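 VM7Luc4E2 cells (endogenous full-length ER-alpha, 4xERE-luciferase), cultured 5 days in charcoal-stripped serum, exposed to compounds with 0.1 nM 17beta-estradiol (final) for 22 hr at 37C. Viability read in same wells as live-cell protease fluorescence after 30 min.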

[2] = biological target: Estrogen receptor (Homo sapiens) (UniProt P03372); experiment: qHTS assay to identify small molecule antagonists of the estrogen receptor alpha (ER-alpha) signaling pathway using the BG1 cell line in the presence of 0.1 nM 17-beta-estradiol (AID 1259244); further: nearly all actives have a fitted effect of over 50% in size; further: potency means the concentration at half of the fitted maximal effect
Sequence of Estrogen receptor (Homo sapiens) (P03372 whole entry, looked up): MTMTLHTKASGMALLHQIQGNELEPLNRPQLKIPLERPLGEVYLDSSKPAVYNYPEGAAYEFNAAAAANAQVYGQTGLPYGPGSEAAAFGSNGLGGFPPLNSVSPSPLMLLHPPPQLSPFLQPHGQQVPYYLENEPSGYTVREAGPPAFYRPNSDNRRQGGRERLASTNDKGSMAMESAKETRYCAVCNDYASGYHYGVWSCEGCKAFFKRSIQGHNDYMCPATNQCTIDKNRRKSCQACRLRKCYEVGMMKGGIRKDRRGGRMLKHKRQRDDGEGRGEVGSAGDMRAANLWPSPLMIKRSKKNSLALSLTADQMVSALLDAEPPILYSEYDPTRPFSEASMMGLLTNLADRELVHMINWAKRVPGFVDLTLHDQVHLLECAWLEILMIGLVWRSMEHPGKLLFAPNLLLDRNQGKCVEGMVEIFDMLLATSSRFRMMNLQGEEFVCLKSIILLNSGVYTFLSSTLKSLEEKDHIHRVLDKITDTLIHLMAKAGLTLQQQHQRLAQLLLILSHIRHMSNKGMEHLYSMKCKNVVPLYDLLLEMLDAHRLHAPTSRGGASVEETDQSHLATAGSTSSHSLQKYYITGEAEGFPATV
Procedure, shortened: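 Seeding of stripped-serum-adapted VM7Luc4E2 cells, 24 h attachment, compound transfer, then 0.1 nM final 17beta-estradiol; after 22 h incubation, ONE-Glo reagent and luminescence reading.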

[3] = qHTS assay to identify small molecule phospholipidosis (PLD) inducers (AID 1259344; active means well fitted curve in the direction sought with a large enough effect; an effect the other way counts as inactive or inconclusive)
Procedure, shortened: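 Image-based: LipidTOX Red pit count/intensity per well and per cell; HepG2, 24 h compound at 37 C, PFA fixation, Hoechst counterstain.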

[4] = qHTS assay to identify small molecule HDAC inhibitors (AID 1259364); further: potency means the concentration at half of the fitted maximal effect;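 further: wild-type HCT-116 cells with endogenous class I/II HDAC activity; nearly all actives have a fitted effect of over 45% in size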
Procedure, shortened: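 After a 2 hr compound incubation (37C, 5% CO2), HCT-116 cells seeded at 1,500/well the day before received HDAC-Glo reagent; signal read as luminescence after 30 min at room temperature.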

[5] = qHTS assay to identify small molecule agonists of the sonic hedgehog signaling (Shh) pathway - cell viability counter screen (AID 1259366); further: nearly all actives have a fitted effect of over 50% in size; further: potency means the concentration at half of the fitted maximal effect
Procedure, shortened: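 NIH/3T3-derived Gli1-Luc reporter cells, 2,000 per well, received compound after 4 h and were treated about 23 h at 37C. Viability measured in the same wells by CellTiter-Fluor fluorescence after 1 h.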

[6] = qHTS assay to identify small molecule antagonists of the sonic hedgehog signaling (Shh) pathway - cell viability counter screen (AID 1259367); further: nearly all actives have a fitted effect of over 55% in size; further: potency means the concentration at half of the fitted maximal effect
Procedure, shortened: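 Tox21 library chemicals were tested on a Gli1-Luc NIH/3T3 clone (2,000 cells/well) stimulated by conditioned medium; viability was quantified as fluorescence from CellTiter-Fluor reagent added at 23 hr.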

[7] = qHTS assay to identify small molecule agonists of the sonic hedgehog signaling (Shh) pathway (AID 1259368; calls by dose curve;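 further: NIH/3T3-derived 3T3Gli1-Luc cells carrying a stable Gli1-driven firefly luciferase reporter; series mostly up to about 92 µM; nearly all actives have a fitted effect of over 15% in size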)
Procedure, shortened: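 Stable NIH/3T3 Gli1-Luc reporter clone; 24 hr cpd exposure after a 4 hr settling period; luminescence endpoint.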

[8] = qHTS assay to identify small molecule antagonists of the sonic hedgehog signaling (Shh) pathway (AID 1259369; calls by dose curve; further: nearly all actives have a fitted effect of over 45% in size; further: potency means the concentration at half of the fitted maximal effect)
Procedure, shortened: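 Gli1 transcriptional reporter (firefly Luc) in NIH/3T3 background, conditioned-medium activated. 24hr exposure, luminescence endpoint.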

[9] = qHTS assay to identify small molecule agonists of the androgen receptor (AR) signaling pathway in the presence of an antagonist - cell viability counter screen (AID 1259379); further: nearly all actives have a fitted effect of over 25% in size; further: potency means the concentration at half of the fitted maximal effect
Procedure, shortened: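 Counter screen for cell viability run in parallel with the AR agonist-mode luciferase assay. MDA-kb2 cells were co-treated with nilutamide (3.0uM final) and compounds, then incubated 16 hr at 37C, and CellTiter-Fluor fluorescence was measured.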

[10] = qHTS assay to identify small molecule agonists of the estrogen receptor beta (ER-beta) signaling pathway - cell viability counter screen (AID 1259380); further: nearly all actives have a fitted effect of over 30% in size; further: potency means the concentration at half of the fitted maximal effect
Procedure, shortened: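 In this qHTS counter screen, HEK293T cells carrying an ER-beta/UAS beta-lactamase reporter, grown in 2% charcoal-stripped FBS, received compound for 16 hr; ATP-based CellTiter-Glo luminescence was then read after 30 min at room temperature.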

[11] = biological target: Estrogen receptor (Homo sapiens) (UniProt P03372); experiment: qHTS assay to identify small molecule agonists of the estrogen receptor alpha (ER-alpha) signaling pathway in the presence of an antagonist (AID 1259383; calls by dose curve; further: top concentration of the series differs between compounds; nearly all actives have a fitted effect of over 15% in size)
Procedure, shortened: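 ER-alpha agonism measured under antagonist challenge: 10.0nM ICI-182,780 (final) plus compound, 15 concentrations, 22hr, VM7Luc4E2 ERE-luciferase cells. Read by luminescence.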

[12] = qHTS assay to identify small molecule agonists or antagonists of the thyroid stimulating hormone receptor (TSHR) signaling pathway - wild type cell line counter screen (AID 1259384; calls by dose curve)
Procedure, shortened: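 Wild-type Hek293 cells, 800/well, 18 h at 37C, then compound with Ro20-1724 for 30 min RT. cAMP by HTRF (cAMP-d2/anti-cAMP cryptate), 1 h RT, fluorescence read. 15 concentrations, triplicates.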

[13] = biological target: Thyrotropin receptor (Homo sapiens) (UniProt P16473); experiment: qHTS assay to identify small molecule antagonists of the thyroid stimulating hormone receptor (TSHR) signaling pathway (AID 1259385; calls by dose curve; further: nearly all actives have a fitted effect of over 20% in size; further: potency means the concentration at half of the fitted maximal effect)
Sequence of Thyrotropin receptor (Homo sapiens) (P16473 whole entry, looked up): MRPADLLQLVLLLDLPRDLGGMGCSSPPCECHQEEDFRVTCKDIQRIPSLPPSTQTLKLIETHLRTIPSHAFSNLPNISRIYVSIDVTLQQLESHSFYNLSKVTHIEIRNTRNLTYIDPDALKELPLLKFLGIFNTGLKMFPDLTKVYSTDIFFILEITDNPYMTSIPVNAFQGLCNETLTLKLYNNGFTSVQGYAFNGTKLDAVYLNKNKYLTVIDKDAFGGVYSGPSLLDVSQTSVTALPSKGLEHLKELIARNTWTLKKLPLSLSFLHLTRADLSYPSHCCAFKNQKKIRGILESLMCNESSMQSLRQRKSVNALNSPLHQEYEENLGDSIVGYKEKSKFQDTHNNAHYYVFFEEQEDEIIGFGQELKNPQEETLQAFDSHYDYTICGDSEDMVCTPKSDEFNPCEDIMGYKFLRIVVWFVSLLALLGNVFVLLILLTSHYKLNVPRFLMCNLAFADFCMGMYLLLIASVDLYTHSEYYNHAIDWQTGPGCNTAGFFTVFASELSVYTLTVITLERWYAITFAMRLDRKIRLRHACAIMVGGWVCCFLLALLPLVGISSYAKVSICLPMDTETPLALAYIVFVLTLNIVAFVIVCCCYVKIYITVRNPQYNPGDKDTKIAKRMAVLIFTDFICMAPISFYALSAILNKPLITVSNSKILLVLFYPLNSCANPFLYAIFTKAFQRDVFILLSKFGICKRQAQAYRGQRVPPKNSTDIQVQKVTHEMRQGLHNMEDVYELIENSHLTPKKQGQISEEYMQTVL
Procedure, shortened: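 TSHR-HEK293 cells (800/well) plated 18 h, then compounds with Ro20-1724 and TSH at 1.5 ng/mL final, 30 min at room temperature. cAMP quantified by HTRF (cAMP-d2/anti-cAMP-cryptate, 1 h); 15 concentrations in triplicate.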

[14] = biological target: Androgen receptor (Homo sapiens) (UniProt P10275); experiment: qHTS assay to identify small molecule antagonists of the androgen receptor (AR) signaling pathway using the MDA cell line in the presence of 0.5 nM R1881 (AID 1259243); further: nearly all actives have a fitted effect of over 50% in size; further: potency means the concentration at half of the fitted maximal effect
Sequence of Androgen receptor (Homo sapiens) (P10275 whole entry, looked up): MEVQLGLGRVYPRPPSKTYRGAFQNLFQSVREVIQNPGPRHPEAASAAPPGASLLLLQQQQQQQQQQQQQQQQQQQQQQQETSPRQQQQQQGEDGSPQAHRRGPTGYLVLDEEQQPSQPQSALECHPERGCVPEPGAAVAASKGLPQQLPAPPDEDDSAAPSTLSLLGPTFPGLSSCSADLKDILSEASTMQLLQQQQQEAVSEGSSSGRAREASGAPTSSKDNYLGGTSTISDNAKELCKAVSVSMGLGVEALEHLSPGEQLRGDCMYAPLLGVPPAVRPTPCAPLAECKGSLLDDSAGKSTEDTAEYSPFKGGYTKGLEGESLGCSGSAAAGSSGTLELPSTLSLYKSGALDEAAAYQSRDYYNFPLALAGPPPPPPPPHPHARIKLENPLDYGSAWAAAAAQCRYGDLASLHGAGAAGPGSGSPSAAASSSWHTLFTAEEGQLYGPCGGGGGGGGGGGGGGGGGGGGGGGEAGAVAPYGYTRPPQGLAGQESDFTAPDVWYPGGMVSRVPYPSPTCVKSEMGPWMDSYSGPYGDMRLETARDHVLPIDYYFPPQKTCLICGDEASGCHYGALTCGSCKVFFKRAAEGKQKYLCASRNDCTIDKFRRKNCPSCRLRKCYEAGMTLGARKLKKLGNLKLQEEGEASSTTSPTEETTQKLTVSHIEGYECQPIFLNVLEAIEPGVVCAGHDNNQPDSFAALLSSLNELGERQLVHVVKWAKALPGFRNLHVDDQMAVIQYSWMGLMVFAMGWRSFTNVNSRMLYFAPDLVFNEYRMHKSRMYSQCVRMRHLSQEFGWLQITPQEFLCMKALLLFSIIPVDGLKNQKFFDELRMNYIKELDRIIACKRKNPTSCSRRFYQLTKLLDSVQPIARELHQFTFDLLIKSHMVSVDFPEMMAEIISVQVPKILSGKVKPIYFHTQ
Procedure, shortened: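 Cells: MDA-kb2 (MMTV-luc). Stimulus: 0.5 nM R1881. Time: 16 hr, 37C, no CO2. Detection: ONE-Glo luminescence after 30 min at RT.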

[15] = biological target: Estrogen receptor beta (Homo sapiens) (UniProt Q92731); experiment: qHTS assay to identify small molecule antagonists of the estrogen receptor beta (ER-beta) signaling pathway (AID 1259378; active means well fitted inhibition curve with a large enough effect in the signal ratio in the repeat runs, not every such curve was filed as active; the % refers to the signal ratio; further: potency means the concentration at half of the fitted maximal effect)
Sequence of Estrogen receptor beta (Homo sapiens) (Q92731 whole entry, looked up): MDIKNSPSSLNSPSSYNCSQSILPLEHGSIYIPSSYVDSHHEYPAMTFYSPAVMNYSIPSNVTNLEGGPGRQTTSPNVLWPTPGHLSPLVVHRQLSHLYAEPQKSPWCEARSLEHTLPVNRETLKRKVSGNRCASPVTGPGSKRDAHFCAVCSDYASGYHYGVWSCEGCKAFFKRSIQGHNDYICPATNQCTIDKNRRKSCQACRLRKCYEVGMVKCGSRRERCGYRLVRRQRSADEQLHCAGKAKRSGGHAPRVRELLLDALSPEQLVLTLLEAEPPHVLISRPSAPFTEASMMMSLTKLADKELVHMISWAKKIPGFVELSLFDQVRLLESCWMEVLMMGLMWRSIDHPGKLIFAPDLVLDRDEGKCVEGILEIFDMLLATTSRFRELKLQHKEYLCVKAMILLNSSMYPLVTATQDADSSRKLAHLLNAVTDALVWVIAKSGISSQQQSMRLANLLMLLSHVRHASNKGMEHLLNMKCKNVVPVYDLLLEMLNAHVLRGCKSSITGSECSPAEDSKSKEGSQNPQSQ
Procedure, shortened: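 ER-beta-UAS-bla HEK293T cells in 2% charcoal-stripped FBS medium treated with compound plus 1nM final 17-beta-estradiol for 16 hr at 37C. Beta-lactamase reporter read by FRET substrate fluorescence after 2 hours at room temperature.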

[16] = biological target: Androgen receptor (Homo sapiens) (UniProt P10275); experiment: qHTS assay to identify small molecule agonists of the androgen receptor (AR) signaling pathway in the presence of an antagonist (AID 1259381; calls by dose curve; further: nearly all actives have a fitted effect of over 15% in size)
Procedure, shortened: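 AR antagonist background: nilutamide 3.0uM final. Cell line: MDA-kb2, MMTV-driven luciferase, responsive to both AR and GR. Exposure 16hr, 37C, no CO2; ONE-Glo luminescence.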

[17] = qHTS assay to identify small molecule antagonists of the estrogen receptor beta (ER-beta) signaling pathway - cell viability counter screen (AID 1259382); further: nearly all actives have a fitted effect of over 55% in size; further: potency means the concentration at half of the fitted maximal effect
Procedure, shortened: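 HEK293T ER-beta-UAS-bla, 2% charcoal-stripped FBS; compounds + 1nM E2 16 hr 37C; CellTiter-Glo luminescence, 30 min RT.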

[18] = qHTS assay to identify small molecule HDAC inhibitors - cell viability counter screen (AID 1259365); further: nearly all actives have a fitted effect of over 50% in size; further: potency means the concentration at half of the fitted maximal effect
Procedure, shortened: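 Wild-type HCT-116 cells, 1,500/well, cultured overnight, then compound-treated 2 h at 37 C. Viability measured as ATP luminescence with CellTiter-Glo after 30 min at room temperature.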

[19] = biological target: Estrogen receptor beta (Homo sapiens) (UniProt Q92731); experiment: qHTS assay to identify small molecule agonists of the estrogen receptor beta (ER-beta) signaling pathway (AID 1259377; active means well fitted activation curve with a large enough effect in the signal ratio in the repeat runs, not every such curve was filed as active; the % refers to the signal ratio)
Procedure, shortened: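 ER-beta-UAS-bla HEK293T cells in medium with 2% charcoal-stripped FBS were exposed to compounds for 16 h at 37C. Beta-lactamase reporter activity was read as fluorescence after 2 h with LiveBLAzer B/G FRET substrate at room temperature.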

[20] = qHTS assay to identify small molecule antagonists of the androgen receptor (AR) signaling pathway using the MDA cell line in the presence of 0.5 nM R1881 - cell viability counter screen (AID 1259242); further: nearly all actives have a fitted effect of over 45% in size; further: potency means the concentration at half of the fitted maximal effect
Procedure, shortened: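 Human breast carcinoma MDA-kb2 cells, cultured without CO2, receive compounds alongside 0.5 nM (final) R1881 agonist. After 16 hr at 37C, viability is taken as live-cell protease signal.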

Measured: Potency

OC1(c2ccc(Cl)c(C(F)(F)F)c2)CCN(CCCC(c2ccc(F)cc2)c2ccc(F)cc2)CC1
active: [1] 33.5 µM | [2] 26.6 µM | [5] 13.3 µM | [6] 18.8 µM | [8] 13.3 µM | [9] 18.8 µM | [10] 10.6 µM
inactive: [3] | [4] | [7] | [11] | [12] | [13]

Oc1cccc(-c2c3nc(c(-c4cccc(O)c4)c4ccc([nH]4)c(-c4cccc(O)c4)c4nc(c(-c5cccc(O)c5)c5ccc2[nH]5)CC4)C=C3)c1
active: [1] 3.35 µM | [14] 29.8 µM | [6] 13.3 µM | [8] 16.8 µM | [15] 26.6 µM | [9] 8.41 µM | [10] 8.41 µM | [17] 21.1 µM
inactive: [3] | [7] | [16] | [11] | [12]

O=C(NOCC1CC1)c1ccc(F)c(F)c1Nc1ccc(I)cc1Cl
active: [14] 8.41 µM | [8] 13.3 µM | [15] 8.41 µM | [9] 29.8 µM
inactive: [1] | [3] | [4] | [18] | [5] | [6] | [7] | [19] | [16] | [17] | [11]

[Cl][Au]([Cl])[Cl]
active: [1] 68.6 µM | [20] 24.3 µM | [6] 4.86 µM | [8] 0.172 µM | [9] 54.5 µM
inactive: [4] | [18] | [7] | [12]

Fc1ccc([C@@H]2CCNC[C@H]2COc2ccc3c(c2)OCO3)cc1
active: [10] 33.5 µM | [17] 26.6 µM
inactive: [1] | [14] | [2] | [3] | [4] | [18] | [5] | [6] | [7] | [8] | [16] | [11] | [12] | [13]

O=[N+]([O-])c1ccccc1Nc1ccccc1
inactive: [1] | [2] | [4] | [18] | [5] | [6] | [7] | [8] | [19] | [15] | [9] | [10] | [17] | [12]

O=C(Nc1cccc(C(F)(F)F)c1)c1cc(Br)cc(Br)c1O
active: [2] 4.86 µM | [4] 3.86 µM | [8] 1.72 µM | [9] 4.33 µM | [10] 24.3 µM | [17] 27.3 µM
inactive: [1] | [3] | [18] | [5] | [7] | [12] | [13]

Oc1ccc(C2(c3ccc(O)cc3)CC3CC2C2CCCC32)cc1 (stereo unspecified)
active: [14] 52.3 µM | [2] 0.117 µM | [8] 20.8 µM | [10] 26.2 µM | [17] 26.2 µM
inactive: [1] | [4] | [18] | [7] | [16] | [11]

NNC(=O)c1cccc(C(=O)NN)c1
inactive: [1] | [14] | [2] | [4] | [18] | [5] | [6] | [7] | [8] | [9] | [16] | [17] | [11]

COC(=O)C1=C(C)NC(C)=C(C(=O)OCCc2ccc(N3CCN(C(c4ccccc4)c4ccccc4)CC3)cc2)C1c1cccc([N+](=O)[O-])c1 (stereo unspecified)
inactive: [1] | [14] | [2] | [4] | [18] | [5] | [6] | [7] | [8] | [9] | [10] | [16] | [11]

N=C1N=C(N)c2ccccc21
active: [8] 8.63 µM
inactive: [1] | [20] | [4] | [18] | [7] | [17] | [11]

CCCC(c1cc(C(C)(C)C)c(O)cc1C)c1cc(C(C)(C)C)c(O)cc1C
active: [1] 61.9 µM | [2] 27.6 µM | [18] 49.2 µM | [6] 17.4 µM | [8] 13.9 µM | [9] 31 µM | [10] 12.3 µM | [17] 13.9 µM
inactive: [4] | [7] | [11] | [12]

CCOc1nc2cccc(C(=O)OC(C)OC(=O)OC3CCCCC3)c2n1Cc1ccc(-c2ccccc2-c2nn[nH]n2)cc1 (stereo unspecified)
inactive: [1] | [4] | [7] | [19] | [11] | [12] | [13]
active: [8] 21.7 µM | [10] 13.7 µM | [17] 19.3 µM

C[C@H]1[C@H]2CC[C@H]3[C@@H]4CC=C5C[C@@H](N(C)C)CC[C@]5(C)[C@H]4CC[C@]23CN1C
inactive: [1] | [3] | [4] | [18] | [5] | [6] | [7] | [8] | [19] | [15] | [10] | [16] | [17] | [12] | [13]

CCCCCCCCn1sc(Cl)c(Cl)c1=O
active: [9] 27.3 µM | [10] 12.2 µM | [13] 61.1 µM
inactive: [1] | [4] | [18] | [7] | [19] | [11] | [12]

CC[C@H]1O[C@]2(CC[C@@H]1C)C[C@@H]1C[C@@H](C/C=C(\C)C[C@@H](C)/C=C/C=C3\CO[C@@H]4[C@H](O)C(C)=C[C@@H](C(=O)O1)[C@]34O)O2
active: [9] 60.6 µM | [10] 24.1 µM
inactive: [1] | [4] | [18] | [6] | [7] | [8] | [11] | [12] | [13]
